PubChem BioAssay (NCI)
About 83,000 compounds went through this panel and 20% of them were active in at least one assay; those are over-represented in the sample as a whole.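 Assay: single dose, 48 h. Readout: percent growth (0 = no net growth; negative = cell death). Active: <10.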 Unmarked numbers belong to inactive results. The source made the active and inactive calls.

Each compound was assayed on CAKI-1 renal (assay: NCI-60 one-dose screen, 48 h (100 = growth as untreated, 0 = no growth, -100 = all killed)). Conditions: 10 µM unless noted.

| Structure (SMILES) | growth |
| --- | --- |
| Cc1ccc2sc3c(NCCCNCCO)nc4ccccc4c3c(=O)c2c1 | 56.7% |
| NCCOc1ncccc1/C=C1\c2ccccc2-c2ccc(F)cc21 | 12.8% |
| CNCCNc1nc2ccccc2c2c(=O)c3cc(OC)ccc3sc12 | 48% |
| CC(C)c1ccc(S(=O)(=O)NC(=O)NC2CCCC2)cc1 | 96.7% |
| COc1cc(/C=C2\CN(C)C/C(=C\c3cc(CN4CCCC4)c(O)c(OC)c3)C2=O)cc(CN2CCCC2)c1O | 99.6% |
| Nc1ccccc1-c1ccc(-c2ccc(Cl)cc2)c2c1[nH]c1ccccc12 | 50% |
| O=C(Cn1cc(COc2ncnc3c2cnn3-c2ccccc2)nn1)Nc1ccccn1 | 86.6% |
| NCCOc1ccccc1/C=C1\c2ccccc2-c2ccc([N+](=O)[O-])cc21 | 1.27% (active) |
| COc1cc(/C(C#N)=C/c2nc3c(N4CCOCC4)nc(Cl)nc3n2C)cc(OC)c1OC | 6.49% (active) |
| Cc1ccc2cccc(Oc3ccc(Nc4ncnc5onc(-c6ccccc6)c45)cc3)c2n1 | 89.2% |
| COC(=O)/C(CCC=C(C)C)=C1\[C@@H](OC(C)=O)C[C@@]2(C)[C@H]1C[C@@H](O)[C@H]1[C@@]3(C)CC[C@H](NCc4ccccc4)[C@@H](C)[C@@H]3CC[C@@]12C | 72.5% |
| COc1cc(/C=C/C(=O)c2ccc(Cl)cc2)cc(CN2CCCCC2)c1O | 85.2% |
| O=C(/C=C/c1ccc(Cl)cc1)c1ccc(Nc2nc(NCCO)nc(Nc3ccc(Cl)cc3)n2)cc1 | 67.3% |
| CN1CCN(Cc2ccc(NC(=O)c3[nH]ncc3Nc3cc(OC4CCCC4)ncn3)cc2)CC1 | 19.2% |
| Cn1c(/C=C(\C#N)c2ccccc2)nc2c(N3CCOCC3)nc(Cl)nc21 | -96.9% (active) |
| CCN1C(=O)N(CC)C2Nn3c(s/c(=C\c4ccccc4F)c3=O)=NC21 (centres undefined) | 48.1% |
| Cc1ccccc1CNC(=O)C1CN(c2ccc(Cl)cc2)N(c2ccc(Cl)cc2)C1=O (centres undefined) | 71.6% |
| CCCCC1CCc2cccc3c(SCC(=O)N(C)c4ccc(Cl)cc4)cc[n+]1c23 (centres undefined) | 99.1% |
| Clc1ccc(Oc2ccc(Nc3ncnc4onc(-c5ccccc5)c34)cc2)c(Cl)c1 | 90.6% |
| O=C(O)c1cn(C2CC2)c2cc(N3CCN(C(=O)C[n+]4ccccc4)CC3)c(F)cc2c1=O | 94.3% |

| Structure (SMILES) | growth |
| --- | --- |
| O=C(CSc1nc2ccccc2c(=O)n1-c1ccccc1)Nc1ccc(C(=O)/C=C/c2ccc(Cl)cc2)cc1 | 97.8% |
| Cc1nc(Nc2cn[nH]c2C(=O)Nc2ccc(CN3CCN(C)CC3)cc2)c2ccsc2n1 | 61.5% |
| CN1C(=O)N(C)C2Nn3c(s/c(=C4\C(=O)N(CCc5ccccc5)c5ccccc54)c3=O)=NC21 (centres undefined) | 49.2% |
| O=C(/C=C/c1ccc(C(F)(F)F)cc1)c1ccc(Nc2nc(NCCO)nc(N3CCOCC3)n2)cc1 | 53.1% |
| COc1cc(/C=C/C(=O)c2ccc(Nc3nc(NCCO)nc(N4CCOCC4)n3)cc2)cc(OC)c1OC | 23.6% |
| COc1cc(/C=C2\CN(S(=O)(=O)c3ccccc3)C/C(=C\c3cc(CN4CCCC4)c(O)c(OC)c3)C2=O)cc(CN2CCCC2)c1O | 75.3% |
| O=c1c2cc(F)ccc2sc2c(Nc3ccncc3)nc3ccccc3c12 | 82.5% |
| O=c1c2cc(F)ccc2sc2c(NCCN3CCCC3)nc3ccccc3c12 | 62.8% |
| CNC(=O)c1cc(Oc2ccc(CC(=O)Nc3cc(C(C)(C)C)cn3C)cc2)ccn1 | 56% |
| COc1cc2nc(NC3CCCC3)nc(NC3CCN(C(C)C)CC3)c2cc1OC | 98.2% |
| O=C(NCc1ccco1)C1CN(c2ccc(Cl)cc2)N(c2ccc(Cl)cc2)C1=O (centres undefined) | 41.1% |
| COc1cccc2cc(N(C)c3nc(C)nc4ccsc34)ccc12 | 21.5% |
| CN1C(=O)N(C)C2(c3ccccc3)OC(=S)NC12c1ccccc1 (centres undefined) | 84.7% |
| Nc1nc(-c2cnccn2)nn1-c1nc2ccccc2s1 | 96.8% |
| COc1ccc(N)c(-c2cc3c(c4c2[nH]c2ccc(OC)cc24)CCCC3)c1 | 67.1% |
| COc1cccc(/C(C#N)=C/c2nc3c(N4CCOCC4)nc(Cl)nc3n2C)c1 | -92.1% (active) |
| O=c1c(-c2nc3ccccc3[nH]2)cc2ccccc2n1Cc1cn(Cc2ccc(N3CCOCC3)cc2)nn1 | 77.3% |
| Cn1c2c(c(=O)[nH]c1=O)NC1=C(C(=O)c3ccccc31)C1(C=C(O)c3ccccc31)N2 (centres undefined) | 86% |
| COC(=O)/C(CCC=C(C)C)=C1\[C@@H](OC(C)=O)C[C@@]2(C)[C@H]1C[C@@H](O)[C@H]1[C@@]3(C)CC[C@H](NCCCNCCCCNCCCN)[C@@H](C)[C@@H]3CC[C@@]12C | 61.9% |
